Screen size: about 310,000 compounds; about 14,000 (4.5%) showed an effect of 50% or more. Effects have a minus sign here. What follows is part of a selection rich in strong results, with near analogues and random picks from the rest.
Target: human ether-à-go-go-related gene (hERG) potassium channel (human, UniProt Q12809)
Assay: primary screen, population patch clamp on CHO cells stably expressing hERG; higher = less effect of the substance
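Note: peak tail current of the secondary pulse compared with the same well before compound.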

Sequence of human ether-à-go-go-related gene (hERG) potassium channel (Q12809 whole entry, looked up): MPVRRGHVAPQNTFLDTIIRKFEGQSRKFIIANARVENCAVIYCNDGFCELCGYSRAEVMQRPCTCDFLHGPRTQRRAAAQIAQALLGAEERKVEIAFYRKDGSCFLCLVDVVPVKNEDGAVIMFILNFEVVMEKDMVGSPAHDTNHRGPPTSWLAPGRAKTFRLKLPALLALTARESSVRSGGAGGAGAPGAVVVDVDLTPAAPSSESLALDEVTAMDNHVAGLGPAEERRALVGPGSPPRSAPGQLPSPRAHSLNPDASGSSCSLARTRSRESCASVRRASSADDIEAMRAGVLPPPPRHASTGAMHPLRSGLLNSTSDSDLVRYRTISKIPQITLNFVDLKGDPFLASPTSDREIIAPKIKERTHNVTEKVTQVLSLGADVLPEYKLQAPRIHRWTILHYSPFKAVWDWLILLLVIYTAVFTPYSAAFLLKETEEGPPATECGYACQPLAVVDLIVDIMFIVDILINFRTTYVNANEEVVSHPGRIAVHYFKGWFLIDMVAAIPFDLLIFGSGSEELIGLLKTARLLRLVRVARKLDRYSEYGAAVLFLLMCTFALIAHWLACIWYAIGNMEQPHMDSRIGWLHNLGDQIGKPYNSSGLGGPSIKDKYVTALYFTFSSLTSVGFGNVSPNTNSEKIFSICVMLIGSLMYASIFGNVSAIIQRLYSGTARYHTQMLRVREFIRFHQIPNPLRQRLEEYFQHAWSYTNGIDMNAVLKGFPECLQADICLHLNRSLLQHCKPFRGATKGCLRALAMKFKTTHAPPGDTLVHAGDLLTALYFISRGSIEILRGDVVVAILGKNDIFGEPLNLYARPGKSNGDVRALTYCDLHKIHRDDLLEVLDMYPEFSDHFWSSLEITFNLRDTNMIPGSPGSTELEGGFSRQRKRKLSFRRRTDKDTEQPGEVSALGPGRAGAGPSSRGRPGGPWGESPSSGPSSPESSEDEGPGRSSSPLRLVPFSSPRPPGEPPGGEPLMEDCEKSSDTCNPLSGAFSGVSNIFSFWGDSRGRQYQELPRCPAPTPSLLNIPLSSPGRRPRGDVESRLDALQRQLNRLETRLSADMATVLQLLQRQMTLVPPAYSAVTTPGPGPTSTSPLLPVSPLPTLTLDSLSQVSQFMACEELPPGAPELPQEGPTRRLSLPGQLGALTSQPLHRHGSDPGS

Structure (SMILES) | hERG current change (%, negative = inhibition) at 10uM [%]
Cc1ccc2oc(=O)cc(CN3CCCCC3)c2c1 | 15.9
CCCn1c(=NC(C)=O)c(C(=O)OCC)cc2c(=O)n3ccccc3nc21 | -9.98
CCCCn1c(N)c(N(CCOC)C(=O)c2ccco2)c(=O)[nH]c1=O | 0.12
CN(C)c1cccc(C(=O)NCCCSc2ccccc2)c1 | 4.72
CCN=C1SC(C(N)=O)CC(=O)N1CC (centres unmarked) | 12.9
O=C(O)c1ccc(-c2sc(Nc3ccccc3)n[n+]2-c2ccc(F)cc2)cc1.[Cl-] | 2.83
Cc1cccc(NC(=O)c2nc[nH]c2C(=O)NCC(=O)OCc2ccccc2)c1 | 9.54
Cc1cc(N2CCC(C(=O)NC3CC3)CC2)nc(-c2ccccc2)n1 | -46
CS(=O)(=O)c1ccc([C@@H](O)[C@@H](CF)NC(=O)C(Cl)Cl)cc1 | -5.39
CCN1C(=O)/C(=C/N(C)c2ccccc2)OC1=S | -8.25
Fc1ccccc1CCNCc1ccccc1 | 5.42
NC(=O)C1CCN(C2=C(NS(=O)(=O)c3ccccc3)C(=O)c3ccccc3C2=O)CC1 | -13.9
Cc1ccc(N2CCN(c3ccc(C)cc3)C2c2cccnc2)cc1 | 17.6
O=C(c1ccccc1Oc1ccc(C(F)(F)F)cc1[N+](=O)[O-])N1CCOCC1 | 1.22
Cc1ccc2nc(-c3ccccc3)cc(C(=O)N(C)CC(=O)Nc3ccccc3Br)c2c1 | -11
Cc1cc(=O)oc2cc(OCC(=O)OCC(=O)Nc3ccccc3C(C)C)ccc12 | 3.47
Cc1ccc(CNC(=O)CCSCCC(=O)NCc2ccc(C)cc2)cc1 | 7.08
COc1ccc(C(=O)O)cc1S(=O)(=O)Nc1ccc(C)cc1 | 23.1
COc1ccc(CCNC(=O)CSc2nnc3ccc(-c4ccccn4)nn23)cc1OC | 2.17
COc1ccc(CCC(C)N2CCC(Oc3ccc(C(=O)N4CCCC4)cc3)CC2)cc1 (centres unmarked) | -65.4
Cc1c(Cl)cccc1NC(=O)CSc1sc2c(O)cc(=O)[nH]c2c1C#N | -2.45
CCOC(=O)N1CCC(N2CCN(S(=O)(=O)c3ccc(C)cc3)CC2)CC1.O=C(O)C(=O)O | -19.1
C[n+]1c(-c2ccccc2)cc(CCCCc2cc(-c3ccccc3)[n+](C)c(-c3ccccc3)c2)cc1-c1ccccc1.[O-][Cl+3]([O-])([O-])[O-] | -30.6

Structure (SMILES) | hERG current change (%, negative = inhibition) at 10uM [%]
Cc1ccc(C(=O)N2CCN(c3ncc(C(F)(F)F)cc3Cl)CC2)s1 | -59.8
CC1(C)CC(=O)C=C(Nc2ccc([N+](=O)[O-])cc2)C1 | -16.6
Cc1cc(C(=O)NC2CCCN(Cc3ccc(Cl)cc3)C2)no1 (centres unmarked) | -34.6
O=C(O)CSc1nc(-c2ccccc2)nc2c1CCCC2 | 12.8
Br.CCCc1nnc2n1N=C(c1ccc([N+](=O)[O-])cc1)CS2 | -38.6
O=C(COC(=O)c1ccccc1)Nc1cccc(S(=O)(=O)N2CCOCC2)c1 | -26.5
Cc1cccc(OCC(=O)OCC(=O)c2c(N)n(C)c(=O)n(C)c2=O)c1C | -1.84
CS(=O)(=O)NNC(=O)Cn1nnc(-c2ccc(OCc3ccccc3Cl)cc2)n1 | 18
CN1CCN(C(=O)/C=C/c2ccc(Cl)c(Cl)c2)CC1 | -23
O=C(N/N=C/c1cccnc1)c1ccc(NC(=O)c2ccc(F)cc2)cc1 | 8.2
Cc1ccc(C(=O)N/C(=C\c2ccc(Cl)cc2)C(=O)NCC2CCCO2)cc1 (centres unmarked) | -49
Cc1cc2cc(CNC(=O)c3cccc([N+](=O)[O-])c3)ccc2[nH]1 | -25.3
Cc1ccc(NC(=O)CCc2nnc3ccc(NCc4ccco4)nn23)cc1F | -70.9
O=C(c1cc(-c2ccncc2)nc2ccccc12)N1CCN(S(=O)(=O)/C=C/c2ccccc2)CC1 | -66.6
CCOC(=O)c1c(C)n(-c2ccccc2)c2ccc(O)cc12 | 13.8
CCOc1cc(/C=N/O)ccc1OS(=O)(=O)c1ccc(C)cc1 | -5.21
Cc1ccsc1-c1nc(CN2CCN(C)C(=O)[C@@H]2C)c(C)o1 | -52.5
Cc1ccc(S(=O)(=O)N(Cc2cccc(F)c2)C(=O)N2CCN(C)CC2)cc1 | 33.1
O=S(=O)(Nc1ccc(S(=O)(=O)N2CCCC2)cc1)c1ccccc1Br | 3.27
O=C(CSc1nnc2c(Cl)cc(Cl)cn12)N1CCN(c2ccc(F)cc2)CC1 | -51.5
CCOc1ccc(S(=O)(=O)N2CCC(C(=O)NCc3ccccc3CN3CCCC3)CC2)cc1 | -64.3
CCOC(=O)c1cc2c(=O)n3ccccc3nc2n(CCCOC)c1=NC(=O)c1ccncc1 | -87.3
Cc1ccccc1-n1c(SCC(=O)N(C)C2CCS(=O)(=O)C2)nc2ccccc2c1=O (centres unmarked) | 11.6

Structure (SMILES) | hERG current change (%, negative = inhibition) at 10uM [%]
CCOC(=O)C1(CCOc2ccccc2)CCN(C2Cc3ccccc3C2)CC1 | -53.4
NC(=O)C1CCN(c2oc(-c3ccc(F)cc3)nc2S(=O)(=O)c2ccccc2)CC1 | -17.4
CC1(C)C(=O)Nc2ccccc2N1C(=O)COC(=O)CSc1ccc(Cl)cc1 | 18.3
CCN(CC(=O)NCc1ccc(F)cc1)C(=O)CCNS(=O)(=O)c1cccc(C)c1 | -51.9
O=c1[nH]c(C2CCN(S(=O)(=O)c3ccc(S(=O)(=O)NC4CC4)cc3)CC2)nc2c1nnn2Cc1ccc(F)cc1 | 3.81
COc1ccc(NC(=O)CN2CCN(c3ccc(C)cc3C)CC2)cc1 | -60.7
Cc1cc2cc(CNC(=S)NC3CCCCC3)ccc2n1C | 13.8
O=C(CON=C1c2ccccc2-c2ccccc21)NC12CC3CC(CC(C3)C1)C2 | -7.23
O=C(CN1C(=O)/C(=C/c2ccco2)SC1=S)Nc1ccc(O)c(C(=O)O)c1 | 25.2
O=[N+]([O-])c1ccc(/C=N/Nc2cc(Cl)nc(-c3ccccc3)n2)cc1 | 2.34
c1ccc(CSc2ccc3nnc(-c4ccccn4)n3n2)cc1 | -69.5
N/C(=N\N=C\c1ccco1)SC1CC(=O)N(c2ccccc2)C1=O (centres unmarked) | 17.1
CC(C)N(CCNS(=O)(=O)c1ccc(Cl)cc1)C(C)C.Cl | -28.1
N=c1c2c(-c3ccccc3)c(-c3ccccc3)oc2ncn1Cc1ccco1 | 0.861
CS(=O)(=O)c1ccc(-n2c(=O)n(Cc3ccccc3)c(=O)c3[nH]cnc32)cc1 | -45.7
CCN(CC)CCCNC(=O)c1cc(-c2ccc(O)cc2)on1 | -37.3
OC1(c2cccc(C(F)(F)F)c2)CCN(CCN2CCCCC2)CC1 | -3.82
CN1C(C(=O)NCc2cccc(Br)c2)CC2Cn3c(nc4cc(Cl)c(Cl)cc43)C21 (centres unmarked) | -75.8
COc1cc2nc(SCC(N)=O)n(CCC3=CCCCC3)c(=O)c2cc1OC | -10.9
CCCCn1c(CN2CCN(c3cccc(Cl)c3)CC2)nc2c1c(=O)n(C)c(=O)n2C | -56.3
COc1ccc2c(c1)CCc1c(C(=O)Nc3cc(C)n(Cc4ccc(Cl)cc4)n3)noc1-2 | -30.5
CCOC(C(=O)OCC(O)CN(CC)CC)(c1ccccc1)c1ccccc1.Cl (centres unmarked) | -5.25
Cc1cc(NC(=O)NC(=O)c2ccccc2)no1 | 23.1

Structure (SMILES) | hERG current change (%, negative = inhibition) at 10uM [%]
Cc1ccc(C(C)C)c(OCCCCN2CCNCC2)c1.O=C(O)C(=O)O | -6.77
Cc1ccc(NC(=O)COC(=O)C2CC3C=CC2C3)cc1S(=O)(=O)N1CCCCC1 (centres unmarked) | -7.32
CC(=O)c1c(C)nc2ccccc2c1N | -10.1
CC(C)Cc1nnc(NC(=O)CN2C(=O)NC3(CCCC3)C2=O)s1 | -9.22
COc1ccc2c(c1)C(=O)N(c1ccc(C)cc1C)C(=O)C2 | 7.6
Cc1cccc(-n2c(C)cc(/C=N\NC(=O)c3ccco3)c2C)c1 | -12.8
O=C(CC(c1ccccc1)c1cc(Cl)ccc1O)N1CCOCC1 (centres unmarked) | -15.1
CCc1nc(CN2CCN(c3cc(C(F)(F)F)ccn3)CC2)c(C)[nH]1 | -45.2
CC1CCCCN1C(=O)CSc1nnc(-c2ccco2)o1 (centres unmarked) | 2.08
CN(C)c1ccc(C(=S)N2CCN(c3ccc([N+](=O)[O-])cc3)CC2)cc1 | -18.7
c1ccc(CNc2ncnc3c2oc2ccccc23)nc1 | -1.56
O=C1C(Cl)=C(N2CCOCC2)C(=O)N1c1ccc(Br)cc1 | 14.8
Cc1nc2cc(Nc3nnc(-c4ccccc4)c4ccccc34)ccc2n1C | -67.2
CCCCNC(=O)C1CCN(S(=O)(=O)N2CCOCC2)CC1 | 5.58
Cc1cccc(N2N=C(C(=O)Nc3ccc(Cl)c(S(=O)(=O)N4CCOCC4)c3)CCC2=O)c1 | -52.4
N=c1c2c(ncn1CCCO)Oc1ccc3ccccc3c1C2c1ccccc1 (centres unmarked) | -53.6
CNCCc1ccccn1.Cl | 7.88
Cn1c(Br)nc2c1c(=O)n(CC(O)COc1ccccc1)c(=O)n2C (centres unmarked) | -1.54
[N-]=[N+]=NCCN1CCN(CCc2ccccc2)CCC1=O | 9.16
O=C(CSc1nc2ccccc2c(=O)n1-c1ccccc1F)NC1CCS(=O)(=O)C1 (centres unmarked) | -57
